# MRP resist rev – reverses drug resistance mediated by MRP; differential viability (reversal), % at 10 µM; AID 602; 0.04% of 85,000 active; H69AR cells + 2 uM doxorubicin, CellTiter-Glo, 72 h;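 active means viability drop by adding the cancer drug above about 55%, with treated viability meeting a 40% cutoff, limit read from the data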;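 further: viability without doxorubicin minus viability with 2 µM doxorubicin for each compound; larger differential means the compound sensitizes cells more to doxorubicin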
# MRP-1 activ – activates MRP-1 | H69AR cells + doxorubicin, viability rescue, CellTiter-Glo | viability increase, % at 10 µM | 0.61% of 140,000 active;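 active means viability gain under doxorubicin at or above a set limit, the compound median plus 3 SD, cut at about 4.7% in these data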;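 further: MRP-1 overexpressing cells given doxorubicin 25 µM after compound pretreatment; 18-22 h compound pretreatment then 72 h with doxorubicin before readout; 0% = doxorubicin-only wells and 100% = vehicle-treated cells without doxorubicin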
# GALR2 blocker – blocks the human galanin receptor 2 | O43603 | GALR2-expressing cells, antagonist mode | inhibition, % at 4 µM | 0.39% of 140,000 active; in the data active means inhibition above about 27%;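 further: cells stimulated with galanin 1-16 at roughly its EC80; 0% = agonist challenge control and 100% = basal control without agonist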
# S1P2 ag – agonists of human S1P2 receptor; 0.46% of 97,000 active; AID 729; activation, % at 4.5 µM; S1P2-expressing cell line, agonist reporter read-out; in the data active means activation above about 16%;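 further: 0% = vehicle low control and 100% = maximal reference agonist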
# Target sequence (O95136 whole entry, looked up): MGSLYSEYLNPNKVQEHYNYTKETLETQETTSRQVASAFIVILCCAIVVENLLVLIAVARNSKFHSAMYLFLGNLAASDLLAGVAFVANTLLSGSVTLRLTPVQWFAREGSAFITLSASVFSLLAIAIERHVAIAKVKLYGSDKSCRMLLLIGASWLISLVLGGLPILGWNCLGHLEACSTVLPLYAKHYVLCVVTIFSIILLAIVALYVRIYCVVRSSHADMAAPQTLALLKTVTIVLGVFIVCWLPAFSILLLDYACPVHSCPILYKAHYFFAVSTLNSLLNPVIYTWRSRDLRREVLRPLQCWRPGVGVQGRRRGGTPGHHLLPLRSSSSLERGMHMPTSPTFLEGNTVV
# S1P2 blocker – blocks the human S1P2 receptor; O95136; cell-based S1P2 antagonist assay, inhibition at 5 uM; inhibition, % at 5 µM; 0.21% of 97,000 active; AID 736; in the data active means inhibition above about 45%;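 further: CRE beta-lactamase reporter cells expressing human S1P2 stimulated with S1P; 0% = agonist at EC80 alone and 100% = agonist plus reference antagonist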
# GALR2 ag – agonists of human galanin receptor 2 (GALR2); O43603; GALR2-expressing cells, agonist activation read-out; activation, % (test concentration not listed); 0.48% of 140,000 active; in the data active means activation above about 5%, passing the limit was not always enough;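 further: 0% = vehicle buffer wells and 100% = reference agonist at full effect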
# * hit, by the source's call; . = no result shown. Most compounds without a hit are left out; they make up all but 1.8% or so of the library.
SMILES,MRP resist rev,MRP-1 activ,GALR2 blocker,S1P2 ag,S1P2 blocker,GALR2 ag
CCNC(=O)c1cc2c(=O)n3cccc(C)c3nc2n(CCc2ccccc2)c1=N,-3.7,-5.1,4.2,-3.6,-0.1,-0.3
CCOC(=O)c1c(C)n(C)c2ccc(OCC(O)Cn3nc(C)cc3C)cc12 (stereo not given),-21.1,-0.9,-7.0,58.4*,-16.2,-0.4
COc1ccccc1N=Nc1nc(-c2ccccc2)c(-c2ccccc2)[nH]1,.,1.4,22.1,.,.,4.5
CCc1ccccc1NC(=O)CSc1nc2n[nH]c(C)c2c(=N)n1-c1ccc(OC)cc1,6.3,-4.3,16.5,.,.,-0.8
CCSc1nnc(Cc2cc(=O)[nH]c(=O)[nH]2)n1-c1cc(C)ccc1C,-8.3,-2.8,-8.8,-1.0,3.1,-1.8
CC(=O)Nc1ccccc1-c1nc2ccc(C(=O)N3CCN(c4ccccc4)CC3)cc2[nH]c1=O,-0.6,0.3,11.8,-5.7,2.9,-0.6
CCCc1nnc2n1N=C(c1ccc(-c3cc(Cl)ccc3Cl)o1)CS2,-9.9,-3.3,-3.5,-5.2,-11.2,0.3
CN1C(=O)/C(=C/c2ccccc2OCc2ccccc2)NC1=S,.,-3.5,-10.3,.,.,0.0
CCCCNC(=S)NNC(=O)C12CC3CC(CC(C3)C1)C2,8.4,-3.7,-3.1,-1.5,-4.1,-1.0
C=CCN(CC=C)c1cnn(-c2nc3ccccc3[nH]2)c(=O)c1Cl,.,-3.1,10.9,-1.2,-11.3,-3.3
COC(=O)C1NN=C(C(=O)c2ccc(Cl)cc2)C1c1ccc(OC)cc1 (stereo not given),.,-2.1,-3.9,.,.,0.0
CCOC(=O)c1nn(-c2ccccc2)c(C#N)c1NC(=O)c1nn(CC)cc1Br,-5.5,-1.1,0.9,23.5*,-22.1,-2.0
Cc1c(C(=O)N/N=C/c2ccccc2)[nH]c2ccc(Cl)cc12,.,-3.1,3.7,.,.,-0.6
CCOP(=O)(c1ccccc1)C(O)c1ccc(Br)cc1 (stereo not given),.,-1.0,-1.4,.,.,-0.1
CCc1ccc(C2=NN(c3ccc(S(N)(=O)=O)cc3)C(c3ccc(F)cc3)C2)cc1 (stereo not given),.,-2.8,-17.7,17.1*,-3.7,39.5*
Cc1cccc(N2C(=O)CC(NNc3nc4ccccc4s3)C2=O)c1 (stereo not given),.,4.7*,3.2,.,.,0.3
N#CC1=C(N)Nc2ncnn2C1c1ccccc1 (stereo not given),.,-1.4,-0.9,.,.,-0.4
CCCCOC(=O)c1ccc(-c2ccc(/C=N/NC(=S)NCC)o2)cc1,.,-2.5,-1.4,23.5*,-37.5,6.0
COc1ccc(-c2noc(CCC(=O)NC3CCCCC3)n2)cc1OC,7.7,-0.5,4.5,2.2,-2.1,-3.2
Cc1ccc(C(=O)NCCn2c(N)c(C#N)c3nc4ccccc4nc32)cc1,.,-1.8,0.0,.,.,2.0
COCCn1c(N)c(C#N)c2nc3ccccc3nc21,11.4,-1.3,-0.4,3.2,-6.0,3.2
NS(=O)(=O)c1ccc(N2N=C(c3ccccc3)CC2c2ccccc2)cc1 (stereo not given),.,-3.6,-12.2,.,.,5.4*
Cc1c(Cl)c([N+](=O)[O-])nn1CC(=O)N1CCCC1,.,-0.6,-1.9,.,.,-1.6
Cc1cc(C)n(-c2ccc(C(=O)Nc3cccc(S(=O)(=O)N(C)C)c3)cc2)n1,.,5.8*,24.5,.,.,-1.6
COC(=O)c1sc(N)c(C(=O)OC)c1CSc1nc2sc3c(c2c(=O)n1C)CCC3,-18.9,-2.0,14.1,26.8*,-29.4,-2.0
SMILES,MRP resist rev,MRP-1 activ,GALR2 blocker,S1P2 ag,S1P2 blocker,GALR2 ag
O=C(COc1ccccc1)NC(Cc1c[nH]c2ccccc12)C(=O)O (stereo not given),-2.1,-3.5,2.4,-3.1,10.2,-2.2
CC(=O)Nc1ccc(-n2c(C)nc(=O)c(-c3ccccc3)c2C)cc1,-7.6,11.0*,1.9,1.0,9.9,-2.5
OCCN(CCO)c1ncnc2c1sc1nc(N3CCOCC3)c3c(c12)CCCC3,-7.0,-5.0,2.3,23.0*,-51.4,0.9
C=CCN(CC=C)c1nc2ccccc2nc1C(C#N)C(=O)OC(C)C (stereo not given),-3.5,-5.2,11.4,.,.,-1.4
CCCn1c(C)cc(/C=C(\C#N)C(=O)OCC(=O)NC(=O)NCC)c1C,14.4,-3.0,-6.9,1.3,-10.0,1.6
O=C(CSc1ncn[nH]1)Nc1ccc(Br)cc1F,-9.9,7.0*,3.6,-4.2,18.7,-3.3
Cc1ccc(/C=C2\SC(N3CCN(C(c4ccccc4)c4ccccc4)CC3)=NC2=O)o1,.,-0.7,3.7,.,.,-0.4
O=C(Nc1ccc(N2CCOCC2)cc1)c1ccc(Cl)nc1,5.8,-1.1,-1.5,-6.8,15.5,-1.4
COCCCNC(=O)c1c(N)n(-c2ccc(S(N)(=O)=O)cc2)c2nc3ccccc3nc12,.,-1.8,3.8,10.2,-20.4,3.3
CCC(=O)N1CCN(c2ccccc2NC(=O)COc2ccccc2Cl)CC1,-14.5,-2.0,10.7,-2.7,2.0,1.1
CCOC(=O)N1CCN(c2nc(-c3cccc(OC)c3)cc(C(F)(F)F)n2)CC1,26.1,8.7*,-2.5,-3.3,15.6,-1.3
COc1ccc(/C=C/C(=O)NCc2cnn(C)c2C)cc1COc1ccc(Br)cc1,.,5.3*,-18.6,-3.0,14.6,-0.7
Clc1cnc(N/N=C/c2cccs2)c(Cl)c1,81.2*,-3.6,-3.5,-7.0,2.0,-2.3
COc1cc(Cn2c(N)c(C#N)c3nc4ccccc4nc32)cc(OC)c1,6.8,-3.2,-5.9,14.5,-35.4,13.1*
CCOC(=O)c1c(CSC(=N)N)n(-c2ccc(C)cc2)c2cc(Br)c(OC(C)=O)cc12,.,9.5*,-16.7,-6.3,19.9,1.5
Cc1ccc(Cl)cc1N1CCN(C(=O)Cc2ccc(-n3c(=O)[nH]c4ccsc4c3=O)cc2)CC1,.,9.7*,14.3,.,.,0.1
CCC(C)(C)n1nnnc1C(c1cc(OC)ccc1OC)N1CCC(C(N)=O)CC1 (stereo not given),3.9,-0.9,3.6,-1.7,20.3,1.3
Cc1cccn2c(=O)c3cc(C(=O)NCCc4ccccc4)c(=N)n(CCCn4ccnc4)c3nc12,.,-7.0,-4.6,64.2*,-98.4,8.3
COCCN1C(=O)C(=O)/C(=C(/O)c2cccc(S(=O)(=O)N(C)C)c2)C12C(=O)N(C)c1ccccc12 (stereo not given),.,-1.9,-1.0,-4.9,7.3,1.3
CCn1c(CNC(=O)COc2ccc(C(C)C)cc2)nnc1SCC(=O)Nc1ccccc1C(C)C,.,6.2*,-5.3,-4.4,14.4,-1.0
CO/N=C/c1ccc(Sc2ccccc2N)c([N+](=O)[O-])c1,15.6,-1.0,6.3,17.3*,-27.4,-0.4
O=C(CCn1c(=O)oc2ccccc21)Nc1ccccc1,5.2,-2.8,-13.8,0.2,6.2,7.9*
CON/C=C(\C=Nc1ccc(F)cc1)c1ncc(C(F)(F)F)cc1Cl,.,-1.1,-3.5,-8.6,62.5*,-2.7
COc1ccccc1NC(=O)CSc1nc2n[nH]c(C)c2c(=N)n1-c1ccccc1Cl,5.5,-6.0,-6.8,20.9*,-21.7,-1.4
CCc1ccc(C(c2c(C)nn(-c3ccccc3)c2N)c2c(C)nn(-c3ccccc3)c2N)cc1,.,-4.1,2.7,.,.,-1.1
COc1cccc(C2=NOC(C(=O)NCCN3CCOCC3)C2)c1 (stereo not given),-0.2,-2.7,-7.2,-5.8,-3.2,0.2
COc1ccc(-n2c(NC(=O)c3ccc(Br)o3)c(C#N)c3nc4ccccc4nc32)cc1,.,-1.5,-1.0,12.1,-14.8,5.4*
